Active and inactive are the calls of the source. Rule for the calls: active = hit-call score of the fitted dose curve at least 0.9, where 1 is the maximum; inactive = score below 0.9.
Assay: ATG_VDRE_CIS: Attagene CIS-FACTORIAL HepG2 Assay for human Vitamin D Receptor Element (VDRE) (AID 2282968)
Details: HepG2 VDRE cis-reporter transcription, actives raise or lower the signal
Procedure: ATG_CIS is a cell-based, multiplexed-readout assay that uses HepG2, a human liver cell line, with measurements taken at 24 hours after chemical dosing in a 24-well plate.ATG_VDRE_CIS is one of 52 assay component(s) measured or calculated from the ATG_CIS assay. It is designed to make measurements of mRNA induction, a form of inducible reporter, as detected with fluorescence intensity signals by Reverse transcription polymerase chain reaction (RT-PCR) and Capillary electrophoresis technology.Data from the assay component ATG_VDRE_CIS was analyzed into 1 assay endpoint. This assay endpoint, ATG_VDRE_CIS, was analyzed with bidirectional fitting relative to DMSO as the negative control and baseline of activity. Using a type of inducible reporter, measures of mRNA for gain or loss-of-signal activity can be used to understand the reporter gene at the transcription factor-level as they relate to the gene VDR. Furthermore, this assay endpoint can be referred to as a primary readout, because this assay has produced multiple assay endpoints where this one serves a reporter gene function. To generalize the intended target to other relatable targets, this assay endpoint is annotated to the nuclear receptor intended target family, where the subfamily is non-steroidal.
Human liver HepG2 cells are transiently transfected with multiple reporter transcription units (MRTUs) in 6-well plates using FuGene 6 reagent (Roche; 3 ml FuGene/1 mg DNA). The MRTU constructs are regulated by a cis-regulating element (promoter). […] A major difference between the CIS and TRANS system is that in CIS activities of endogenous TFs are measured, whereas the TRANS assay evaluates changes in activities of exogenous, chimeric NR-Gal4 proteins. […] At the end of 24 hour incubation, total RNA was isolated using TriZol reagent (Invitrogen). The isolated RNA is then reverse-transcribed using oligo(dT) primer and Mo-MLV reverse transcriptase (Invitrogen) with DNAse I (Ambion) treatment for 30 min. The one-tenth of the produced cDNA was amplified by PCR using Taq DNA polymerase (Invitrogen) and two reporter sequence-specific primers. The PCR products were fluorescently labeled by primer extension with 6-arboxyfluorescein (6-FAM) 5'-labeled reporter sequence-specific primer (2 min at 95 C, 20 s at 68 C and 10 min at 72 C) and these products were digested with 5U of HpaI (New England Biolabs) for 2h at 37 C. The fragments were purified using Qiaquick PCR columns (Qiagen), analyzed on an ABI 3130xL genetic analyzer (Applied Biosystems) with peak positions identified by using a set of X-rhodamine (ROX)-labeled MapMarker1000 molecular weight standards (BioVentures). The raw capillary electrophoresis data was processed using Attagraph software (Attagene).

| SMILES | outcome | AC50 |
| --- | --- | --- |
| CC1=CC(=O)CC(C)(C)C1 | inactive |  |
| CC(C)CCCCCCOC(=O)c1ccc(C(=O)OCCCCCCC(C)C)c(C(=O)OCCCCCCC(C)C)c1 | inactive |  |
| CCOc1cccc(-n2cc(C(=O)N3CCN(c4cc(C(=O)O)c5ccccc5c4)CC3)nc2-c2ccc(C)cc2)c1 |  | 27.2 µM (active) |
| CC(C)c1cccc(C(C)C)c1N1C(=O)c2ccc(O)cc2C1=O |  | 33.9 µM (active) |
| Cc1c(-c2cccnc2)c2ccccc2n1CCCCC(=O)O | inactive |  |
| Oc1ccc2c(c1)-c1ccccc1C2 |  | 28.8 µM (active) |
| O=c1n(CC2CO2)c(=O)n(CC2CO2)c(=O)n1CC1CO1 (stereo not given) |  | 100 µM (active) |
| CC(C)CCO | inactive |  |
| CCOCCO | inactive |  |
| CCCCC(CC)COC(=O)CCCCCCCCC(=O)OCC(CC)CCCC (stereo not given) | inactive |  |
| COc1ccc(-n2nc(C(F)F)cc2-c2ccc(S(C)=O)cc2)cc1 (stereo not given) | inactive |  |
| O=C1OC(=O)C2C3C=CC(C3)C12 (stereo not given) | inactive |  |
| CCCCCCCCCCCCCCCO | inactive |  |
| O=P(OC(CCl)CCl)(OC(CCl)CCl)OC(CCl)CCl |  | 3.53 µM (active) |
| CC(=O)OC[C@H]1O[C@@](COC(C)=O)(O[C@H]2O[C@H](COC(C)=O)[C@@H](OC(C)=O)[C@H](OC(C)=O)[C@H]2OC(C)=O)[C@@H](OC(C)=O)[C@@H]1OC(C)=O | inactive |  |
| CCC(C)(C)C(=O)O[C@H]1C[C@@H](C)C=C2C=C[C@H](C)[C@H](CC[C@@H]3C[C@@H](O)CC(=O)O3)[C@H]21 | inactive |  |
| Cc1ccc(C)c(O)c1 | inactive |  |
| O=C(O)c1cccc(Oc2ccccc2)c1 | inactive |  |
| CC[C@H]1CC[C@H](NCc2cc3c(cc2OC)[C@H]2C[C@H]2C(=O)N3C)[C@H](c2ccccc2)N1 |  | 33.2 µM (active) |
| CCn1nc(Cc2ccccc2)cc1C1CCN(C[C@H]2C[C@H](N(C)[C@@H](C(=O)O)C(C)C)C[C@@H]2c2cccc(F)c2)CC1 | inactive |  |

| SMILES | outcome | AC50 |
| --- | --- | --- |
| Cc1ccc(O)cc1 | inactive |  |
| CCNc1ccccc1 | inactive |  |
| O=c1[nH]c2ccc(S(=O)CCN3CCC(Cc4ccc(F)cc4)CC3)cc2o1 (stereo not given) |  | 55.1 µM (active) |
| COC(=O)c1ccccc1O |  | 26.4 µM (active) |
| Clc1nc(Cl)c(Cl)c(Cl)c1Cl | inactive |  |
| O=C(O)c1cccc(N(Cc2cccnc2)c2ccc(OC(F)F)c(OC(F)F)c2)c1 | inactive |  |
| Cn1c(=O)cc(Oc2ccc(F)cc2F)c2cnc(NCC(C)(C)O)nc21 | inactive |  |
| O=C1CCCCCN1 | inactive |  |
| O=C(O)CC(O)C(=O)O (stereo not given) | inactive |  |
| Cc1[nH]cnc1C[C@H]1CCc2c(C)c3ccccc3n2C1=O |  | 29.7 µM (active) |
| Nc1cccc(N)c1 | inactive |  |
| O=C(OC[C@H]1O[C@@H](OC(=O)c2cc(O)c(O)c(OC(=O)c3cc(O)c(O)c(O)c3)c2)[C@H](OC(=O)c2cc(O)c(O)c(OC(=O)c3cc(O)c(O)c(O)c3)c2)[C@@H](OC(=O)c2cc(O)c(O)c(OC(=O)c3cc(O)c(O)c(O)c3)c2)[C@@H]1OC(=O)c1cc(O)c(O)c(OC(=O)c2cc(O)c(O)c(O)c2)c1)c1cc(O)c(O)c(OC(=O)c2cc(O)c(O)c(O)c2)c1 | inactive |  |
| CC(C)(O)c1coc(S(=O)(=O)NC(=O)Nc2c3c(cc4c2CCC4)CCC3)c1 |  | 44.5 µM (active) |
| CC(C)CCCCCCCOC(=O)CCCCC(=O)OCCCCCCCC(C)C | inactive |  |
| COC(=O)c1c(Cl)c(Cl)c(C(=O)OC)c(Cl)c1Cl | inactive |  |
| C=CC(=C)CCC=C(C)C | inactive |  |
| COC(=O)CC(=O)OC | inactive |  |
| On1ccccc1=S | inactive |  |
| CC(O)CN(CCN(CC(C)O)CC(C)O)CC(C)O (stereo not given) | inactive |  |
| CCCC(=O)OCC | inactive |  |

Source: PubChem BioAssay (EPA / NIEHS)
